Measurements as given in publication PMC5540273 (PLoS ONE, 2017).

The molecules below were run on T1, CDC2L5.
T1 construct: gene CDK13
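Also: kd values determined as follow-up on hits from a single-replicate KINOMEscan panel screen.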

Structure (SMILES) | Kd [µM]
CCn1c(-c2c(N)noc2C)nc2cnccc21 [SB-737856] | > 10
CCn1c(-c2ccccc2)nc2cnccc21 [SB-733416] | > 10
COc1ccc(CSc2nnc(-c3ccc4c(c3)CCO4)o2)cc1 | > 10

What follows are molecules tested on T2, CDK11.
T2 construct: gene CDK19

Structure (SMILES) | Kd [µM]
O=c1cc(N2CCOCC2)nc2n(Cc3cccc(Cl)c3Cl)c3ccccc3n12 [GSK2299009] | > 10
CC(=O)c1cccc(NC(=O)NC2CCN(c3ccnc(Nc4ccc(F)cc4)n3)C2)c1 (stereo not shown) [GSK1379710] | 2
Cc1cnc(N)c(/C=C/c2cncc(C(=O)NCCc3ccc(Cl)cc3Cl)c2)c1.Cl [GSK190937] | 0.41
Nc1ncnc2occ(-c3ccc4c(c3)CCN4C(=O)Cc3cc(F)ccc3F)c12 [GSK2645446] | 1.1

These molecules were tested on CDK4-cyclinD1.

Structure (SMILES) | Kd [µM]
CC(C)c1ccc(O)cc1Nc1ccnc2ccc(C(F)(F)F)cc12 [GW482059] | > 10
CC(=O)c1c(C)c2cnc(Nc3ccn(C)n3)nc2n(C2CCCC2)c1=O | 0.023
CC(=O)c1c(C)c2cnc(Nc3ccc(N4CCNCC4)cn3)nc2n(C2CCCC2)c1=O | 0.0013
